Measurements published in the supplement of paper PMC11865577.
Counter-ions that a name gives are not always drawn.

test system: hsa-mir-374a loop; test: normalised indicator fluorescence (fraction of RNA + indicator signal without compound); higher = less displacement of indicator (weaker competition); settings: compound concentration: 5 uM; 30 min; indicator: TO-PRO-3 0.5 uM; RNA concentration: 0.5 uM
In short: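 For the displacement screen, RNA and a TO-PRO-1 or TO-PRO-3 indicator were held in 20 mM phosphate pH 7.0 with 20 mM NaCl and 80 mM KCl in 96-well plates. After adding 0.25 μL of each 1 mM DMSO stock (about 5 uM final) and waiting 30 min, fluorescence was measured on an Infinite 200 PRO with excitation at 485 or 620 nm. Each value is the mean of two independent experiments, expressed as blank-subtracted indicator fluorescence relative to the no-compound RNA-plus-indicator signal.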

Row | Structure (SMILES) | normalised indicator fluorescence
1 | CC(=O)Oc1c(C)c(C)c2c(c1C)CCC(C)(CCC[C@H](C)CCC[C@H](C)CCCC(C)C)O2 (stereo not given in full) [Vitamin E Acetate] | 1.02
2 | COc1nccnc1NS(=O)(=O)c1ccc(NC(=O)/C=C/c2ccc([N+](=O)[O-])s2)cc1 [Necrosulfonamide] | 1.18
3 | CN(NC(=O)CC(=O)NN(C)C(=S)c1ccccc1)C(=S)c1ccccc1 [Elesclomol] | 1.18
4 | O=c1ccc2ccc(O)cc2o1 [7-Hydroxycoumarin] | 1.15
5 | O=C(O)/C=C/c1ccc(Cn2ccnc2)cc1 [Ozagrel hydrochloride] | 1.12
6 | Fc1ccc(-c2nc3n(c2-c2ccncc2)CCS3)cc1 | 1.18
7 | O=[N+]([O-])c1ccc(-c2nc(-c3ccc(F)cc3)c(-c3ccncc3)[nH]2)cc1 | 1.15
8 | OC[C@H]1O[C@@H](Oc2ccc(O)cc2)[C@H](O)[C@@H](O)[C@@H]1O [Arbutin] | 1.04
9 | COc1ccc(O)cc1 [4-Methoxyphenol] | 1.14
10 | CCNC(=O)c1noc(-c2cc(C(C)C)c(O)cc2O)c1-c1ccc(CN2CCOCC2)cc1 [Luminespib] | 1.15
11 | O=c1cc(-c2ccc(O)cc2)oc2cc(O)cc(O)c12 [Apigenin] | 1.22
12 | O=C1O[C@H]([C@@H](O)CO)C(O)=C1O [L(+)-Ascorbic acid] | 1.12
13 | O=c1ncn2nc(Sc3ccc(F)cc3F)ccc2c1-c1c(Cl)cccc1Cl [Neflamapimod] | 1.3
14 | Cc1cccc(CC(=O)N2CCc3c2ccc(-c2cn(C)c4ncnc(N)c24)c3F)n1 | 1.06
15 | CC(=O)O[C@H]1C[C@@]2(C)[C@@H](C[C@@H](O)[C@H]3[C@@]4(C)CC[C@@H](O)[C@@H](C)[C@@H]4CC[C@@]32C)/C1=C(\CCC=C(C)C)C(=O)O [Sodium fusidate] | 1.11
16 | CC(=O)CCCCn1c(=O)c2c(ncn2C)n(C)c1=O [Pentoxifylline] | 0.959
17 | Cc1c(C)c2c(c(C)c1O)CC[C@@](C)(CCC[C@H](C)CCC[C@H](C)CCCC(C)C)O2 [Vitamin E] | 1.06
18 | O=C(NC(Cc1cc(=O)[nH]c2ccccc12)C(=O)O)c1ccc(Cl)cc1 (stereo not given) [Rebamipide] | 1.13

Row | Structure (SMILES) | normalised indicator fluorescence
19 | NC(=O)c1ccc(N(C(N)=O)c2c(F)cccc2F)nc1-c1ccc(F)cc1F | 1.19
20 | CC(C)OC(=O)CCC/C=C\C[C@@H]1[C@@H](CC[C@@H](O)CCc2ccccc2)[C@H](O)C[C@@H]1O [Latanoprost] | 1.06
21 | CCCC(C(=O)OCCN(CC)CC)(c1ccccc1)c1ccccc1 [Proadifen hydrochloride] | 1.17
22 | COC1=C2C[C@@H](C)C[C@H](OC)[C@H](O)[C@@H](C)/C=C(\C)[C@H](OC(N)=O)[C@@H](OC)/C=C\C=C(/C)C(=O)NC(=CC1=O)C2=O [Geldanamycin] | 1.31
23 | COc1ccc(C(=C2C(=O)Nc3ccccc32)c2ccc(OC)cc2)cc1 | 1.15
24 | O=C1C[C@@H](c2ccc(O)cc2)Oc2cc(O)cc(O)c21 [Naringenin] | 1.18
25 | [I-].[K+] [Potassium iodide] | 1.05
26 | CO[C@H]1/C=C/O[C@@]2(C)Oc3c(C)c(O)c4c(c3C2=O)C2=NC3(CCN(CC(C)C)CC3)NC2=C(NC(=O)/C(C)=C\C=C\[C@H](C)[C@H](O)[C@@H](C)[C@@H](O)[C@@H](C)[C@H](OC(C)=O)[C@@H]1C)C4=O [Rifabutin] | 1.04
27 | O=C(O)/C=C/c1ccc(Cn2ccnc2)cc1 [Ozagrel] | 1.19
28 | CC1(C)OC(=O)C=C[C@]2(C)[C@H]3CC[C@@]4(C)[C@H](c5ccoc5)OC(=O)[C@H]5O[C@]54[C@]3(C)C(=O)C[C@@H]12 [Obacunone] | 1.09
29 | NNC(=O)c1ccncc1 [Isoniazid] | 1.07
30 | CC1=NN(c2ccccc2)C(=O)C1 [Edaravone] | 1.12
31 | CC(C)(O)[C@@H]1CC[C@](C)([C@H]2[C@@H](O)C[C@@]3(C)[C@@H]4C[C@H](O)[C@H]5C(C)(C)[C@@H](O[C@@H]6OC[C@@H](O)[C@H](O)[C@H]6O[C@@H]6O[C@H](CO)[C@@H](O)[C@H](O)[C@H]6O)CC[C@@]56C[C@@]46CC[C@]23C)O1 [Astragaloside III] | 1.19
32 | O=C(Nc1ccc2[nH]nc(-c3ccncc3)c2c1)[C@@H]1CCN(CC(=O)N2CCN(c3ccc(-c4ncccn4)cc3)CC2)C1 | 1.16
33 | O=C(COc1ccc(Cl)cc1)NC1CCC(NC(=O)COc2ccc(Cl)cc2)CC1 (stereo not given) | 1.08
34 | Oc1cc(O)c2c(c1)O[C@H](c1ccc(O)c(O)c1)[C@@H](O)C2 [Cianidanol] | 1.17
35 | C[C@@H]1O[C@@H](O[C@@H]2[C@@H](O)[C@H](OCCc3ccc(O)c(O)c3)O[C@H](CO)[C@H]2OC(=O)/C=C/c2ccc(O)c(O)c2)[C@H](O)[C@H](O)[C@H]1O [Verbascoside] | 1.14
